This is a sample that favours compounds with a hit; in the whole collection about 6.8% have one here.
Abs 340nm – compounds absorbing at 340 nm; 65,000 tested, under 10 active; AID 708; compound absorbance at 340 nm, fold over control; fold change at 10 µM;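 active = at 10 µM dose, initial 340 nm absorbance at least 2 fold that of control wells; inactive = change under 2 fold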;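 also: initial absorbance extrapolated from kinetic A340 decline of NADH oxidation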
NADH enzymes – inhibitors of enzymes used to reach an NAD/NADH endpoint; coupled PK/LDH NADH assays, four targets; IC50, µM (doses to about 10 µM), for inactives: at the highest dose inhibition; actives 0.02% (n = 65,000); AID 774;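 active = single-dose screening hits from any of four coupled enzyme assays that gave an IC50 when retested across doses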;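 also: the DPM-DC format reads NADH fluorescence rather than 340 nm absorbance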
DPM-DC inhibit – inhibitors of Streptococcus pneumoniae diphosphomevalonate decarboxylase | AID 556 | actives 0.49% (n = 65,000) | purified DPM-DC, PK/LDH coupled NADH fluorescence | calls only at 10 µM;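 active = the 320 compounds with the highest percent inhibition in the single-dose primary screen, excluding strongly autofluorescent ones, cut at about 32% in these data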;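 also: kinetic rate of NADH fluorescence loss reporting ADP formed by the decarboxylase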
MK inhibit – inhibitors of Streptococcus pneumoniae mevalonate kinase; purified MK, PK/LDH-coupled NADH absorbance 340 nm; inhibition, % at 10 µM; actives 0.48% (n = 65,000);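 active = ranked among the strongest by inhibition in the single 10 µM screen, a fixed top-ranked set picked for dose follow-up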
Autofluor 339 – intrinsic fluorescence of library compounds, ex339/em460 – biochemical, MLSMR library, data from DPM-DC assay, artefact control, profiling panel; compound autofluorescence, ex339/em460 nm, NADH buffer; hits give high values; 1 = no-compound wells, NADH background; fluorescence fold increase at 10 µM; actives 5.5% (n = 65,000);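 active = at 10 µM, mean starting fluorescence two-fold or more over control wells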;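 also: signal is the first read of a kinetic run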
Spn PMK inh – inhibitors of Streptococcus pneumoniae phosphomevalonate kinase; purified PMK, PK/LDH-coupled NADH absorbance 340 nm; inhibition, % at 10 µM; actives 0.49% (n = 65,000); AID 539;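 active = top-ranked compounds by inhibition in the single 10 µM screen, taking a fixed number of the strongest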;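 also: 0% = full reaction with DMSO carrier and 100% = background rate without enzyme reaction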
* marks the source's active call; other numbers are inactive results.

What do the screens show for `Cc1ccc(-c2nc3nc4ccccc4nc3n2Cc2ccco2)cc1`?
Abs 340nm: 1.1; NADH enzymes: 12%; DPM-DC inhibit: inactive; MK inhibit: 10; Autofluor 339: 2*; Spn PMK inh: 13

What do the screens show for `O=C1c2oc3ccccc3c(=O)c2C(c2ccc(Cl)cc2)N1c1ncccn1` (stereo not drawn)?
Abs 340nm: 1; NADH enzymes: 3%; DPM-DC inhibit: inactive; MK inhibit: 4; Autofluor 339: 1.1; Spn PMK inh: 4

How did CCn1c(CC(C)C)n[nH]c1=S do in these assays?
Abs 340nm: 1; NADH enzymes: 16%; DPM-DC inhibit: inactive; MK inhibit: 44*; Autofluor 339: 1.1; Spn PMK inh: 3

How did Nc1c(S(=O)(=O)c2cccs2)c2nc3ccccc3nc2n1CC1CCCO1 (stereo not drawn) do in these assays?
Abs 340nm: 1; NADH enzymes: 4%; MK inhibit: 9; Autofluor 339: 3*; Spn PMK inh: 10

What do the screens show for `CC(NC(=O)Nc1ccccc1O)(C(F)(F)F)C(F)(F)F`?
Abs 340nm: 1; NADH enzymes: 3%; DPM-DC inhibit: inactive; MK inhibit: 5; Autofluor 339: 2.6*; Spn PMK inh: 3

What do the screens show for `CCOC(=O)c1cc2c(N)c(C(=O)c3cc(C#N)c(SC)nc3C)sc2nc1C`?
Abs 340nm: 1.1; NADH enzymes: 6%; DPM-DC inhibit: inactive; MK inhibit: 0; Autofluor 339: 1.5; Spn PMK inh: 13

How did COc1ccc(S(=O)(=O)N(Cc2cc3ccc(OC)cc3[nH]c2=O)CC2COCCO2)cc1 (stereo not drawn) do in these assays?
Abs 340nm: 1.1; NADH enzymes: 11%; DPM-DC inhibit: inactive; MK inhibit: 2; Autofluor 339: 2.3*; Spn PMK inh: 5

Results for c1coc(-c2nn3c(Cn4nnc5ccccc54)nnc3s2)c1 ?
Abs 340nm: 1; NADH enzymes: 6%; DPM-DC inhibit: inactive; MK inhibit: 0; Autofluor 339: 0.89; Spn PMK inh: 4

Results for CCOC(=O)c1c(NC(=O)c2ccc(Br)o2)sc(C)c1CC ?
Abs 340nm: 1.1; NADH enzymes: 2%; MK inhibit: 3; Autofluor 339: 2.1*; Spn PMK inh: 0

What do the screens show for `O=c1c2ccccc2nc2n1CCCS2`?
Abs 340nm: 1.1; NADH enzymes: 0%; DPM-DC inhibit: inactive; MK inhibit: 0; Autofluor 339: 1.1; Spn PMK inh: 1

How did CCCC(=O)C1=C(c2ccccc2)C(C#N)(C#N)C(C#N)=C1N do in these assays?
Abs 340nm: 1.1; NADH enzymes: 8%; DPM-DC inhibit: inactive; MK inhibit: 13; Autofluor 339: 1.2; Spn PMK inh: 2

Results for O=C(Cn1c(NCCCO)nc2ccccc21)c1cccs1 ?
Abs 340nm: 1.1; NADH enzymes: 6%; DPM-DC inhibit: inactive; MK inhibit: 6; Autofluor 339: 1.1; Spn PMK inh: 10

Results for CCC(=O)Nc1ccc(-c2nnc(SCC(=O)NCC3CCCO3)n2C)cc1 (stereo not drawn) ?
Abs 340nm: 1; NADH enzymes: 2%; DPM-DC inhibit: inactive; MK inhibit: 0; Autofluor 339: 1.1; Spn PMK inh: 5

What do the screens show for `CC1CCC(NC(=O)c2cc3c(s2)CS(=O)(=O)C3)CC1` (stereo not drawn)?
Abs 340nm: 0.99; NADH enzymes: 5%; DPM-DC inhibit: inactive; MK inhibit: 4; Autofluor 339: 1.1; Spn PMK inh: 10

How did N#Cc1cnc(SCCc2ccccc2)nc1N do in these assays?
Abs 340nm: 1; NADH enzymes: 3%; DPM-DC inhibit: inactive; MK inhibit: 0; Autofluor 339: 1.3; Spn PMK inh: 14

How did CCc1cc2c(=O)c(-c3cscn3)coc2c(CN(C)C)c1O do in these assays?
Abs 340nm: 1.1; NADH enzymes: 4%; MK inhibit: 6; Autofluor 339: 2.3*; Spn PMK inh: 1

How did CN1CCN(c2ccc(Cl)cc2NS(=O)(=O)c2ccccc2Cl)CC1 do in these assays?
Abs 340nm: 1; NADH enzymes: 10%; DPM-DC inhibit: inactive; MK inhibit: 0; Autofluor 339: 0.95; Spn PMK inh: 14

How did Cc1cc2oc(C(=O)N(Cc3ccco3)C3CCS(=O)(=O)C3)cc(=O)c2cc1Cl (stereo not drawn) do in these assays?
Abs 340nm: 1; NADH enzymes: 0%; DPM-DC inhibit: inactive; MK inhibit: 0; Autofluor 339: 1.2; Spn PMK inh: 0

How did O=C(COc1ccc(Cl)cc1)Nc1ccc2oc(-c3ccncc3)nc2c1 do in these assays?
Abs 340nm: 1; NADH enzymes: 9%; MK inhibit: 4; Autofluor 339: 4.8*; Spn PMK inh: 13

Results for c1ccc(-c2nn3c(-c4ccncc4)nnc3s2)nc1 ?
Abs 340nm: 1; NADH enzymes: 3%; DPM-DC inhibit: inactive; MK inhibit: 6; Autofluor 339: 1.1; Spn PMK inh: 0

How did Clc1ccc(-c2nnc3sc(-c4ccc(Br)o4)nn23)cc1 do in these assays?
Abs 340nm: 1; NADH enzymes: 4%; DPM-DC inhibit: inactive; MK inhibit: 11; Autofluor 339: 2.2*; Spn PMK inh: 14

Results for COc1ccc2nc(C)c(C(=O)OCCN(C)C)cc2c1 ?
Abs 340nm: 1; NADH enzymes: 7%; DPM-DC inhibit: inactive; MK inhibit: 0; Autofluor 339: 2.1*; Spn PMK inh: 2

How did COc1ccc(C(=O)Nc2ccncc2)cc1OC do in these assays?
Abs 340nm: 1; NADH enzymes: 14%; DPM-DC inhibit: inactive; MK inhibit: 3; Autofluor 339: 0.96; Spn PMK inh: 40*

What do the screens show for `CC(=O)c1ccc(N2CCN(c3ccc(C(F)(F)F)cn3)CC2)cc1`?
Abs 340nm: 1.1; NADH enzymes: 17%; DPM-DC inhibit: inactive; MK inhibit: 10; Autofluor 339: 1.2; Spn PMK inh: 40*

How did CCCCOc1ccc(-c2nnn(CC(=O)Nc3ncc(CC(=O)OCC)s3)n2)cc1 do in these assays?
Abs 340nm: 0.98; NADH enzymes: 3%; DPM-DC inhibit: inactive; MK inhibit: 7; Autofluor 339: 0.99; Spn PMK inh: 14

What do the screens show for `CC(=O)N=C(N)Sc1nc2ccccc2[nH]1`?
Abs 340nm: 1.1; NADH enzymes: 1%; DPM-DC inhibit: inactive; MK inhibit: 3; Autofluor 339: 1.1; Spn PMK inh: 0

Results for COC(=O)c1cc(-c2ccc3c(c2)OCO3)nc2ccccc12 ?
Abs 340nm: 1.1; NADH enzymes: 8%; MK inhibit: 8; Autofluor 339: 2.2*; Spn PMK inh: 8

What do the screens show for `CCN(Cc1cc2cc(OC)ccc2[nH]c1=O)C(=O)c1ccncc1`?
Abs 340nm: 1; NADH enzymes: 5%; DPM-DC inhibit: inactive; MK inhibit: 3; Autofluor 339: 1.8; Spn PMK inh: 9
